Several values for one entry are separate records, joined by “and”; a condition that tells them apart may be missing. Equal values may be shown once. About 83,000 compounds went through this panel and 20% of them were active in at least one assay; those are over-represented in the sample as a whole.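 Single-concentration screen, 48 h exposure, 96-well plates. Endpoint: percent growth. Below 10 = active.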 More than one record can exist for a structure, and the calls need not agree. Activity calls are given as the source filed them.
What was measured:
Experiment in all cases: NCI-60 one-dose screen, 48 h (100 = growth as untreated, 0 = no growth, -100 = all killed)
[1] = system: NCI-H226 lung; conditions: 10 µM
[2] = system: NCI-H322M lung; conditions: 10 µM
[3] = system: HOP-62 NSCLC; conditions: 10 µM
[4] = system: NCI-H460 lung; conditions: 10 µM
[5] = system: A549/ATCC NSCLC; conditions: 10 µM
[6] = system: 786-0 renal; conditions: 10 µM
[7] = system: COLO 205 colon; conditions: 10 µM
[8] = system: DU-145 prostate; conditions: 10 µM
[9] = system: SF-268 CNS; conditions: 10 µM
[10] = system: SF-295 CNS; conditions: 10 µM
[11] = system: SF-539 CNS; conditions: 10 µM
[12] = system: HCT-15 colon; conditions: 10 µM
[13] = system: HT29 colon; conditions: 10 µM
[14] = system: SNB-75 CNS; conditions: 10 µM
[15] = system: SNB-19 CNS; conditions: 10 µM
[16] = system: U251 CNS; conditions: 10 µM
[17] = system: PC-3 prostate; conditions: 10 µM
[18] = system: ACHN renal; conditions: 10 µM
[19] = system: HL-60(TB) leukemia; conditions: 10 µM unless noted
[20] = system: CCRF-CEM leukemia; conditions: 10 µM

Measured: growth

NC1CCc2cc(O)c(O)cc2C1 (stereo not given)
inactive: [1] 90.7% | [2] 98.6% | [3] 100% | [4] 87% | [5] 82.3% | [6] 84.7% | [7] 80.7% | [8] 94.3% | [9] 104% | [10] 95% | [11] 94.8% | [12] 41.8% | [13] 39.7% | [14] 82.6% | [15] 98% | [16] 79.6% | [17] 76.1% | [18] 96.9% | [19] 32.9% | [20] 48%

C/C=C/CC(C)C(O)[C@H](NC(=O)[C@@H]1CCCN1C(=O)C(C)(C)NC(=O)CCCCCCCCC)C(=O)N[C@@](C)(CC)C(=O)N[C@@H](CCC(N)=O)C(=O)N[C@H](CCC(N)=O)C(=O)NC(C)(C)C(=O)NC(C)(C)C(=O)N[C@@H](CCC(N)=O)C(=O)N[C@H](CC(C)C)C(=O)N[C@H](CO)CC(C)C (stereo not given in full)
-39.5% (active) and 25.2% (inactive): [6]
-69.3% (active) and 12% (inactive): [11]
-89.3% (active) and 13.7% (inactive): [16]
-12.3% (active) and 28.3% (inactive): [3]
-56.6% (active) and 12.7% (inactive): [4]
-28.9% (active) and 35.2% (inactive): [15]
active: [8] -94.5% and -42.1% | [9] -77% and 4.8% | [10] -64.6% and -30.2% | [14] -55.9% and -38.8%
-0.538% (active) and 75.5% (inactive): [1]
inactive: [2] 31% and 67.6% | [5] 78.8% and 99.8% | [12] 38% and 89.3% | [13] 58.1% and 90.2% | [17] 21.4% and 32.4% | [18] 40.3% and 68.4% | [20] 14.7% and 49.4%
1.3% (active) and 79.5% (inactive): [19]
-10.4% (active) and 50.9% (inactive): [7]

COc1cccc2c1cc([N+](=O)[O-])c1c(C(=O)O)cc3c(c12)OCO3
active: [13] 0.133%
inactive: [1] 104% | [2] 115% | [3] 113% | [4] 105% | [5] 100% | [6] 109% | [7] 18.1% | [8] 112% | [9] 108% | [10] 101% | [11] 106% | [12] 99.9% | [14] 96.2% | [15] 102% | [16] 103% | [17] 95.6% | [18] 101% | [19] 105% | [20] 96.6%

CCCCCCCCCC(=O)N[C@@](C)(CC)C(=O)N1CCC[C@H]1C(=O)N[C@@H](CC(C)C)C(=O)N[C@@](C)(CC)C(=O)N[C@@H](CCC(N)=O)C(=O)N[C@H](CCC(N)=O)C(=O)NC(C)(C)C(=O)NC(C)(C)C(=O)N[C@@H](CCC(N)=O)C(=O)N[C@H](CC(C)C)C(=O)N[C@H](CO)CC(C)C
active: [1] -71.9% and -72.7% | [2] -94.9% and -60.9% | [3] -74.3% and -67.3% | [4] -77.3% and -76.8% | [5] -48.6% and -38% | [6] -78.5% and -80.4% | [7] -63.2% and -52.1% | [8] -99.1% and -81.9% | [9] -80.5% and -64.9% | [10] -91.7% and -90.9% | [11] -97.2% and -100% | [12] -77.8% and -78.1% | [13] -40.3% and -67.2% | [14] -90.8% and -96.3% | [15] -93.9% and -99.6% | [16] -75.9% and -77.1% | [17] -87.2% and -63.7% | [18] -93% and -98.4% | [19] -61.8% and -23.6% | [20] -38.9% and -40.9%

COc1cc2c(cc1OC)[C@@H]1N(CC2)C(=O)c2ccccc2[C@@]1(C)C(=O)O
inactive: [1] 111% | [2] 102% | [3] 108% | [4] 109% | [5] 111% | [6] 99.9% | [7] 115% | [8] 110% | [9] 110% | [10] 101% | [11] 105% | [12] 101% | [13] 107% | [14] 108% | [15] 98.4% | [16] 106% | [17] 104% | [18] 110% | [19] 104% | [20] 105%

CC1=C[C@H]2O[C@@H]3C[C@H]4OC(=O)/C=C\C=C\[C@H]([C@@H](C)O)OCC/C(C)=C/C(=O)OC[C@@]2(CC1)[C@]4(C)[C@]31CO1
active: [1] -50.5% | [2] -19% | [3] -42.9% | [4] -7.38% | [5] -25.6% | [6] -43.6% | [7] -62.3% | [8] -17.5% | [9] -1.73% | [10] -37.5% | [11] -39.2% | [12] -18.6% | [13] -27.7% | [14] -50.1% | [15] -6.9% | [16] -17.3% | [17] -23.9% | [18] -16.1% | [19] -44.9% | [20] -11.5%

COc1cc(C)c(-c2ccc(OC)c(=O)cc2C)c(OC)c1OC
4.53% (active) and 103% (inactive): [4]
6.39% (active) and 100% (inactive): [10]
inactive: [1] 41.8% and 98.4% | [2] 46.5% and 104% | [3] 31.5% and 98.7% | [5] 17.6% and 98.4% | [6] 37.8% and 101% | [8] 13.3% and 104% | [9] 37.5% and 103% | [12] 12% and 101% | [14] 28.3% and 93.6% | [15] 20.1% and 96.6% | [16] 11.9% and 104% | [17] 19% and 95.8% | [18] 31.9% and 105% | [20] 10.1% and 96.8%
-7.85% (active) and 94.9% (inactive): [11]
-29.2% (active) and 94.5% (inactive): [7]
-24.6% (active) and 98.8% (inactive): [19]
4.37% (active) and 113% (inactive): [13]

Cc1ccc(CNc2nc3ccc(OC/C(=C/F)CN)cc3o2)cn1
inactive: [1] 90.3% | [2] 105% | [3] 72.9% | [4] 93.7% | [5] 95.6% | [6] 92.3% | [7] 111% | [8] 88.4% | [9] 89.8% | [10] 99.9% | [11] 94.9% | [12] 112% | [13] 112% | [14] 55.5% | [15] 98.8% | [16] 110% | [17] 98.3% | [18] 99% | [19] 141% | [20] 105%

COC1[C@@H]2C[C@H]3C(C)(C)O[C@@](C/C=C(/C)C(=O)O)(C2=O)[C@]32Oc3c(CC=C(C)C)c4c(c(O)c3C(=O)[C@H]12)C=CC(C)(C)O4 (stereo not given in full)
inactive: [1] 23%
active: [2] -67% | [3] -24.8% | [4] -55.6% | [5] -20.3% | [6] -50.8% | [7] -72.1% | [8] -97.2% | [9] -45.5% | [10] -55.2% | [11] -23% | [12] -43.1% | [13] -33.3% | [14] -24.3% | [15] -69.5% | [16] -91.1% | [17] -18.4% | [18] -71% | [19] -29.8% | [20] -1.89%

CN(CCF)/N=N/c1nc[nH]c1C(N)=O
inactive: [1] 47.6% | [2] 60% | [3] 26.5% | [4] 38.6% | [5] 98.8% | [6] 41.8% | [7] 39.1% | [8] 24.6% | [9] 36.8% | [10] 19.9% | [11] 38.5% | [12] 57.6% | [13] 42% | [14] 31.4% | [15] 98.8% | [16] 90.9% | [17] 55.1% | [18] 36.6% | [19] 21.6% | [20] 20.8%

CC(=O)O[C@@H]1[C@@H]2O[C@H]2[C@@](C)(O)C(=O)[C@@H](C)C/C=C/[C@H]2[C@@H]3O[C@]3(C)[C@@H](C)C3[C@H](Cc4ccccc4)NC(=O)[C@@]312 (stereo not given in full)
active: [3] 5.72% | [14] -12.9%
inactive: [1] 65.7% | [2] 92.5% | [4] 28.5% | [5] 25.1% | [6] 24.3% | [7] 38.8% | [8] 50.2% | [9] 26.5% | [10] 65.4% | [11] 51.5% | [12] 54.1% | [13] 36.3% | [15] 55.1% | [16] 43.1% | [17] 72.3% | [18] 40.4% | [19] 58.2% | [20] 44.2%

From PubChem BioAssay (NCI)
